The nature of assay [1]: small molecules captured by biotinylated probe aFSTL3 – biochemical, small-molecule microarray, fluorescence 635/667, stem cell growth factor project, primary screen (AID 1064).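 Note: measures binding of the biotinylated anti-FSTL3 antibody to printed compounds.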 The conditions noted are these: higher = more signal.
Assay [2] is described as follows: binders from COS7 lysate, DM2A8 probe, primary screen, torsin A project, cell lysate, small-molecule microarray, fluorescence 635/667 (AID 1065). The following applies: higher = more signal, COS7 lysate expressing mutant human TOR1A.
A short description of assay [3]: small molecules captured by biotinylated probe aFGF2 – biochemical, small-molecule microarray, fluorescence 635/667, stem cell growth factor project, primary screen (AID 1067).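 Note: measures binding of biotinylated aFGF2 protein to printed compounds on slides; z-score merges feature fluorescence and signal-to-noise across triplicate slides.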 The following applies: higher = more signal.
Assay [4] can be described thus: small molecules captured by biotinylated probe aFGF10 – biochemical, small-molecule microarray, fluorescence 635/667, stem cell growth factor project, primary screen (AID 1071).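 Note: score merges 667 nm spot intensity and signal to noise from triplicate slides.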 The following applies: higher = more signal.
The target of assay [5] is Neurogenic locus notch homolog protein 2 (Homo sapiens) (UniProt Q04721). The assay is described as follows: small molecules binding Notch2 protein – biochemical, small-molecule microarray, 635 nm fluorescence, stem cell growth factors, primary screen (AID 1073). The conditions noted are these: higher = more signal.
The target of assay [6] is Pro-neuregulin-1, membrane-bound isoform (Homo sapiens) (UniProt Q02297). Briefly: small molecules binding neuregulin-1 protein – biochemical, small-molecule microarray, fluorescence 635/667, psychiatric disease protein project, primary screen (AID 1075).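 Note: score combines 667 nm spot fluorescence with signal to noise.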 The conditions noted are these: NRG1 binding, 635 nm fluorescence, higher = more signal.
Assay [7] concerns Neuregulin-1 EGF-like domain. Briefly: small molecules binding NRG1 EGF domain – biochemical, small-molecule microarray, 635 nm fluorescence, primary screen (AID 1081).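 Note: binding of the protein to compounds printed on small-molecule microarray slides.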 The conditions noted are these: higher = more signal.
Assay [8] in a line: FRG1 expression reporter modulators in myotubes – cell-based, C2C12 myotubes, firefly/Renilla luciferase, luminescence, FRG1 inhibition for FSHD, primary screen (AID 1084). The conditions noted are these: FRG1 promoter luciferase, higher = more signal, called active from +8 up or from −8 down.
Assay [9] can be described thus: small molecules captured by biotinylated probe aFST – biochemical, small-molecule microarray, fluorescence 635/667, stem cell growth factor project, primary screen (AID 1086).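 Note: score merges 667 nm fluorescence with signal-to-noise of each printed compound spot.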 The conditions noted are these: higher = more signal.
Assay [10] can be described thus: binders of probe aHhip on microarray, primary screen, stem cell growth factor project, biochemical, small-molecule microarray, fluorescence 635/667 (AID 1087).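 Note: score merges spot fluorescence at 667nm with spot signal to noise ratio.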 The conditions noted are these: higher = more signal.
The subject of assay [11] is PRMT1 (protein arginine N-methyltransferase 1). The assay is described as follows: small molecules binding arginine methyltransferase PRMT1 – biochemical, small-molecule microarray, 635 nm fluorescence, primary screen (AID 1088).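 Note: binding of Prmt1 protein to compounds spotted on small-molecule microarray slides.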 The conditions noted are these: higher = more signal.
The nature of assay [12]: growth effects on S. cerevisiae YJM789 – YJM789 clinical isolate, OD600, 24 h, basal, primary screen (AID 1089).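 Note: growth of clinical yeast isolate S. cerevisiae YJM 789 seeded 1000 cells per well; test concentration not given here.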 The following applies: higher = more signal, called active from +8 up or from −8 down.
A short description of assay [13]: S. pombe growth modifiers, basal conditions – strain 972, OD600, 24 h, no modulator, primary screen (AID 1090).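 Note: basal condition with compound alone and no growth modifier present; test concentration not given here.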 The following applies: S. pombe 972 growth, higher = more signal, called active from +8 up or from −8 down.
Assay [14] can be described thus: budding yeast growth modifiers under rapamycin – strain BY4716, OD600, 96 h, primary screen (AID 1091). Note: test concentration not given here. The conditions noted are these: S. cerevisiae BY4716 + rapamycin, higher = more signal, called active from +8 up or from −8 down.
The target in assay [15] is Torsin-1A-interacting protein 2 (Homo sapiens) (UniProt Q8NFQ8). The assay is described as follows: small molecules binding lysate-expressed LULL1 – cell lysate, human LULL1 lysate, 635/667 nm fluorescence, primary screen (AID 1092).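 Note: score merges per-feature 667 nm fluorescence with signal-to-noise.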 The conditions noted are these: small-molecule microarray, hLULL1 lysate binding, 635 nm fluorescence; higher = more signal.
A short description of assay [16]: optical density change of DRC41 E. coli – strain DRC41, OD650, 24 h, E. coli filamentation project, primary screen (AID 1093).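 Note: MC1000 strain lacking acrAB efflux and sulA so SOS filamentation is blocked; test concentration not given here.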 The following applies: E. coli DRC41 growth, higher = more signal, called active from +8 up or from −8 down.
Assay [17] can be described thus: probe aLefty2 binding to arrayed compounds – biochemical, biotinylated probe, 635/667 nm fluorescence, primary screen (AID 1094).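 Note: score merges spot fluorescence near 667 nm with spot signal-to-noise ratio.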 The conditions noted are these: small-molecule microarray, higher = more signal.
In assay [18] the test system is Noggin (protein binding on small-molecule microarray). The assay is described as follows: small molecules binding Noggin protein – biochemical, 635/667 nm fluorescence, primary screen (AID 1095).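 Note: score merges 667 nm feature fluorescence with signal to noise over triplicate slides.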 The following applies: 635 nm fluorescence, higher = more signal.
The target in assay [19] is Neurogenic locus notch homolog protein 3 (Homo sapiens) (UniProt Q9UM47). Briefly: small molecules binding NOTCH3 protein – biochemical, 635/667 nm fluorescence, primary screen (AID 1096). The following applies: small-molecule microarray, 635 nm fluorescence, higher = more signal.
A short description of assay [20]: probe aEGFR binding to arrayed compounds – biochemical, biotinylated probe, 635/667 nm fluorescence, primary screen (AID 1097).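 Note: probe is a biotinylated anti-EGFR antibody binding compounds printed on slides; score combines fluorescence near 667 nm and signal to noise of each spot.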 The conditions noted are these: small-molecule microarray, higher = more signal.

Active and inactive are the calls of the source.

Neurogenic locus notch homolog protein 3 (Homo sapiens), sequence (Q9UM47 whole entry, looked up): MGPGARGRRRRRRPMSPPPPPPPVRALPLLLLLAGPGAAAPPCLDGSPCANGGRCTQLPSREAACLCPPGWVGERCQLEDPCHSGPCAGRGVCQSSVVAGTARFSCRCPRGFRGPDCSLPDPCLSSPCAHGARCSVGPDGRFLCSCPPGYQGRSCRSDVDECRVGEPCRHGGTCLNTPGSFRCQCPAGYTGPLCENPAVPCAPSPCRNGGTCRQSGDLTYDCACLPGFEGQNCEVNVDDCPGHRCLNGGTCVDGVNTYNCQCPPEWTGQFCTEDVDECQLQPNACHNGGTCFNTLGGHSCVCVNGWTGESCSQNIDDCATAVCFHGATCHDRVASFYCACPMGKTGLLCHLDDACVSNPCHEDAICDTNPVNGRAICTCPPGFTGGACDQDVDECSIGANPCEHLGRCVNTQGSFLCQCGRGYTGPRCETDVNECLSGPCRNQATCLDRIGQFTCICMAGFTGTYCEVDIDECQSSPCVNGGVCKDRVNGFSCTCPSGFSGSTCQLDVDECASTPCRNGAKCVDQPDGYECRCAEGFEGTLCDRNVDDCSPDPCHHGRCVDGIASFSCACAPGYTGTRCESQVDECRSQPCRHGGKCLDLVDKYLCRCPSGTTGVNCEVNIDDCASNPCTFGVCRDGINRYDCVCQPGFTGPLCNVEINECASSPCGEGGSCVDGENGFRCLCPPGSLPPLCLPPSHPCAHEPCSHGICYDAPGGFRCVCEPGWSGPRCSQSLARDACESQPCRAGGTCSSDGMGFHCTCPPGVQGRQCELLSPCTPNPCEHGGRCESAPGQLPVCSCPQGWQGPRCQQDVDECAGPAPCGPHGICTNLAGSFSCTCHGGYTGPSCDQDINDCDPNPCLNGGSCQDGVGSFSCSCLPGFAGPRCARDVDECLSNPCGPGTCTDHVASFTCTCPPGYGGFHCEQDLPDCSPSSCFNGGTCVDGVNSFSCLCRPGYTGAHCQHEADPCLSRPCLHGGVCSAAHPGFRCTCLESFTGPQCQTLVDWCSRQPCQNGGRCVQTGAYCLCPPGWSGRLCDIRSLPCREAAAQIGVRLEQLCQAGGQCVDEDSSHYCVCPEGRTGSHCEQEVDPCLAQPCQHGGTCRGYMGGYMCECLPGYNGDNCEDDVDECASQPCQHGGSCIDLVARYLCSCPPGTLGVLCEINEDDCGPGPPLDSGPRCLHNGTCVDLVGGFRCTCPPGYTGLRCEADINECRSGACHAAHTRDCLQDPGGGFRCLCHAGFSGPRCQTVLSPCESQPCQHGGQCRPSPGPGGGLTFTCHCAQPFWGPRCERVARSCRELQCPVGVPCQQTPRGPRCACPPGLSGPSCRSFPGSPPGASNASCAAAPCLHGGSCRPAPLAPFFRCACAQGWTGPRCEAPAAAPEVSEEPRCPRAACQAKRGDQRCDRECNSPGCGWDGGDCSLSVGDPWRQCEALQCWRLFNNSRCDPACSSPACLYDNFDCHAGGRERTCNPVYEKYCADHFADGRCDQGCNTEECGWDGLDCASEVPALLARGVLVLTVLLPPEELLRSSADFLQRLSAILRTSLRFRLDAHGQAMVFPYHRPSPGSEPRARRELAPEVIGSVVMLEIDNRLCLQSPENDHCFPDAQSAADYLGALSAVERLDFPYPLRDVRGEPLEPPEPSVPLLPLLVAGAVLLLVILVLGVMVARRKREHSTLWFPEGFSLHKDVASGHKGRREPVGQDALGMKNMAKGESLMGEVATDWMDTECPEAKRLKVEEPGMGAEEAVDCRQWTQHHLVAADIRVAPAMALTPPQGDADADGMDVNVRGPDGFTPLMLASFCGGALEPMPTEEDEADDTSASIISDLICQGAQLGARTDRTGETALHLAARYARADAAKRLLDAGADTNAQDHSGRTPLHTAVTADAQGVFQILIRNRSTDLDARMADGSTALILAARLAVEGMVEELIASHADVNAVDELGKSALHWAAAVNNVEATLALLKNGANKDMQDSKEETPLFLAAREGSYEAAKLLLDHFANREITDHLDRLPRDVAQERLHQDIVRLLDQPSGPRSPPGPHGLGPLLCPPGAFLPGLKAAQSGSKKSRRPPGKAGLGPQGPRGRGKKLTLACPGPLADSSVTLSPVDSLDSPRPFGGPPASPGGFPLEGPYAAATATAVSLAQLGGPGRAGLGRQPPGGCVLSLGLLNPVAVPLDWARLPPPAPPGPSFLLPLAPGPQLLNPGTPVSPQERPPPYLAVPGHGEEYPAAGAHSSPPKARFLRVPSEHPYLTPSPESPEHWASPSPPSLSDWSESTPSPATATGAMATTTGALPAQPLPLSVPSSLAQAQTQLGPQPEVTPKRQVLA
Pro-neuregulin-1, membrane-bound isoform (Homo sapiens), sequence (Q02297 whole entry, looked up, the tested form may be a part, canonical isoform): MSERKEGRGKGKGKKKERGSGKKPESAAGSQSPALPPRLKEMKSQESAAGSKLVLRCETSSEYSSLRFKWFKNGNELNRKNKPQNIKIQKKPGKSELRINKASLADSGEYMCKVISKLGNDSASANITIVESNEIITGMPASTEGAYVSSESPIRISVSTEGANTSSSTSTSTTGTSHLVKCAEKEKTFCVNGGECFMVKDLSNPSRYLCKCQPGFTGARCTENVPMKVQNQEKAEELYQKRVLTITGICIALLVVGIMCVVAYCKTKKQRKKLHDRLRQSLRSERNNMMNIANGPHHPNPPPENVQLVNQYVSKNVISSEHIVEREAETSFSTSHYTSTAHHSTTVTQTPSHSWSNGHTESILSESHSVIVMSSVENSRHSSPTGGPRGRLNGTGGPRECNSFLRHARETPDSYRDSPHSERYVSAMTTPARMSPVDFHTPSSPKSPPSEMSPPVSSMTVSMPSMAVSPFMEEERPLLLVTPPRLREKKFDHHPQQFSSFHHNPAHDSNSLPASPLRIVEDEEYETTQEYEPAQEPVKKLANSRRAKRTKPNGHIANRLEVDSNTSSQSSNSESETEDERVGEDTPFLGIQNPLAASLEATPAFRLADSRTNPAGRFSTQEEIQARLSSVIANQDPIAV
Torsin-1A-interacting protein 2 (Homo sapiens), sequence (Q8NFQ8 whole entry, looked up): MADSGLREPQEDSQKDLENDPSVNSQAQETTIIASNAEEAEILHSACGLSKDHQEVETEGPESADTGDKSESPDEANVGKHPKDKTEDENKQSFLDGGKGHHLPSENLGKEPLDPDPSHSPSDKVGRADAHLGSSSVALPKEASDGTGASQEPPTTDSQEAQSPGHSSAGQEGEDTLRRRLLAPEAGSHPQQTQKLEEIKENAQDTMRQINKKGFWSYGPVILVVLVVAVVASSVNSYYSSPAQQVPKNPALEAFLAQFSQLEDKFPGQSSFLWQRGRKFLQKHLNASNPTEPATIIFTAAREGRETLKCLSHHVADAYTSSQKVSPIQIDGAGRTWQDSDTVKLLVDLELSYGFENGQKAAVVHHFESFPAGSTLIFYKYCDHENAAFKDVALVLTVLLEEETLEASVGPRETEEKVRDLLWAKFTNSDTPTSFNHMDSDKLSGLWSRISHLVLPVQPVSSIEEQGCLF

With `CCOC(=O)C[C@H]1[C@H](OC(=O)c2ccccc2-c2ccccc2)[C@@H](NC(=O)c2ccc3ccccc3c2)c2cc(OCCCO)ccc2N1C(=O)c1ccc2ccccc2n1`, the composite z-score was -0.279 in assay [1]; 0.353 in assay [2]; -0.08 in assay [3]; 0.443 in assay [4]; 0.135 in [5]; 0.0753 in [6]. Besides, the composite z-score in [7] was 0.545; in assay [9] it was 0.484; in [10], -0.0373; in assay [11], 0.389; in assay [15], 0.998; in [17], -0.102. Besides, the composite z-score in [18] is 0.526; in assay [19], 0.818; in [20], -0.111. Further, the z-score in assay [8] is 0.122 (inactive); in assay [12] it was 0.47 (inactive); in [13] it was 0.623 (inactive); in [14], 0.136 (inactive); in assay [16], -0.263 (inactive).

Consider `CS(=O)(=O)CCOC(=O)C1=CC(CCCO)=CC(c2cccs2)N(Cc2cc3c(cc2Br)OCO3)C=C1C(=O)OCCS(C)(=O)=O` (stereo not given), for which the composite z-score is -0.281 in [1]; 0.24 in [2]; 0.0737 in [3]; 0.517 in assay [4]; 1.5 in assay [5]; 1.88 in [6]. For the same compound, the composite z-score in assay [7] is 1.31; in assay [9], 0.827; in assay [10], 0.463; in [11], 1.56; in assay [15], 2.82; in assay [17], -0.0379. For the same compound, the composite z-score in assay [18] was determined as 0.91; in [19], 1.06; in assay [20], 0.0503. Further, the z-score is -1.91 (inactive) in assay [8]; 0.187 (inactive) in assay [12]; -1.16 (inactive) in assay [13]; -0.919 (inactive) in assay [14]; 0.734 (inactive) in [16].

As for `C[N+](C)(C)CCCCCCNC(=O)[C@H]1C[C@H]2C(=O)N3CCC[C@H]3C(=O)N2[C@H]1c1ccc(O)cc1`, the composite z-score was 0.159 in assay [1]; 1.01 in [2]; -0.116 in assay [3]; -0.0314 in assay [4]; -0.967 in [5]; 1.96 in assay [6]. The composite z-score in assay [7] was 1.37; in [9], -0.106; in assay [10] it was -0.0618; in assay [11], 1.54; in assay [15], 2.96; in assay [17], 0.0087. The composite z-score is 0.785 in assay [18], 0.6 in assay [19] and -0.36 in [20]. The z-score in assay [8] is 3.58 (inactive); in assay [12], -0.842 (inactive); in assay [13] it was -0.153 (inactive); in assay [14], -0.185 (inactive); in assay [16] it was 0.89 (inactive).

Take `O=C(CS)NCCCCCCNC(=O)[C@@H]1C[C@@H]2C(=O)N3CCC[C@H]3C(=O)N2[C@@H]1c1ccc(O)cc1`: the composite z-score was 0.525 in assay [1]; 0.0083 in assay [2]; -0.111 in [3]; 0.589 in [4]; -0.473 in [5]; 0.494 in assay [6]. Moreover, the composite z-score in assay [7] is 1.38; in assay [9] it was -0.28; in assay [10] it was -0.254; in assay [11], 1.14; in assay [15], 2.54; in assay [17], -0.0903. Moreover, the figures for the composite z-score in assay [18], in assay [19] and in assay [20] were -0.221, 0.165 and -0.118, respectively. Moreover, the z-score in assay [8] is 0.999 (inactive); in assay [12] it was 0.883 (inactive); in assay [13] it was 0.626 (inactive); in assay [14] it was 1.07 (inactive); in assay [16] it was 0.0508 (inactive).

Regarding `CC(c1ccccc1)C(O)C1C=CC2C(=O)NC(=O)C2N1Nc1ccccn1` (stereo not given), the composite z-score is 0.166 in assay [1]; -0.0988 in assay [2]; -0.044 in assay [3]; 0.306 in assay [4]; 1.5 in assay [5]; 0.142 in [6]. Further, the composite z-score was 1.33 in [7]; 0.421 in [9]; -0.271 in assay [10]; 1.43 in assay [11]; 1.52 in [15]; 0.136 in [17]. Also, the results for the composite z-score in [18], in assay [19] and in [20] were 0.361, 1.12 and -0.0159, respectively. In addition, the z-score was 1.14 (inactive) in [8]; 0.978 (inactive) in assay [12]; 0.704 (inactive) in assay [13]; 1.17 (inactive) in assay [14]; -0.88 (inactive) in assay [16].
